Assay outcomes: PubChem BioAssay, several laboratories
A selection: hits, their analogues and other compounds. The true share with any hit is near 2%.
Jurkat NFkB inh: lowers PMA/ionomycin-induced NF-kB signal in Jurkat cells; PMA/ionomycin-induced NF-kB luciferase reporter, luminescence; 330,000 tested, 0.53% active; inhibition, % at 4 µM; in the data active = inhibition above about 50%
GalR3 antag: blocks the human galanin receptor 3 | HEK293 GalR3-CNG cAMP membrane potential fluorescence; galR3 body fused to GalR1 C-terminus | inhibition, % at 3 µM | 360,000 tested, 0.44% active | AID 651719;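 active = inhibition above the screen-wide average plus 3 SD, cut at about 13% in these data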;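 also: forskolin and galanin both at EC90 stimulate the cells; cAMP rise reported by CNG channel membrane potential dye signal; 0% = forskolin plus galanin with DMSO and 100% = forskolin alone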
Target sequence (O60755 1-299 limits assumed): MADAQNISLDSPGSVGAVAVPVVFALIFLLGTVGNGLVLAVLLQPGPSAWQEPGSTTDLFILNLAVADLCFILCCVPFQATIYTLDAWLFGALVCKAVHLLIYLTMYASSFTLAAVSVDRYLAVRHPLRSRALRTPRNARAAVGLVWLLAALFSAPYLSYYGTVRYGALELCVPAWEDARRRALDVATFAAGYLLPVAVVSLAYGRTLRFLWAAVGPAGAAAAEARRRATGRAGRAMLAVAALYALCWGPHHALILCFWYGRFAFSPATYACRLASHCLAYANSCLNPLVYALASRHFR
NR2F2 inh: blocks human COUP-TFII nuclear receptor; 370,000 tested, 0.7% active; HEK293T NGFI-A luciferase reporter, luminescence; inhibition, % at 8.6 µM; AID 686940;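 active = inhibition above a per-plate cutoff, mean inhibition of test wells between control levels plus 3 SD, cut at about 38% in these data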;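 also: cells cotransfected with COUP-TFII expression vector driving the NGFI-A reporter; 0% = median of COUP-TF2 test wells and 100% = reporter-only cells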
Gli-Sufu block: Gli-Sufu pathway antagonism | Sufu-KO-LIGHT fibroblasts, Gli luciferase reporter luminescence | inhibition, % at 5 µM | 340,000 tested, 0.74% active | AID 588413;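 active = inhibition above about 55%, limit read from the data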;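 also: 0% = DMSO-treated cells and 100% = wells with medium but no cells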
697 NFkB inh: lowers PMA/ionomycin-induced NF-kB signal in 697 B cells; 697 B-cell NF-kB luciferase reporter, 16 h; inhibition, % at 4 µM; 330,000 tested, 0.33% active; AID 435022; in the data active = inhibition above about 35%
Gli-Sufu confirm: confirmation of Gli-SUFU pathway antagonists; shares compounds with Gli-Sufu block; Sufu-KO-LIGHT cells, Gli luciferase reporter, luminescence; inhibition, % at 5 µM; 2,500 tested, 40% active;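 active = mean inhibition at 5 µM reaching about 45%, limit read from the data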;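 also: plate controls were DMSO-treated cells for no effect and wells lacking cells for full effect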
Gli cytotox: cytotoxicity counter-screen for Gli-SUFU antagonists. 2,500 tested, 32% active. shares compounds with Gli-Sufu block. AID 651994. Sufu-KO-LIGHT cells cytotoxicity, ATP luminescence. cytotoxicity, % at 5 µM;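 active = mean cytotoxicity at 5 µM above about 25%, limit read from the data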;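 also: cells exposed to compound overnight for roughly 16 to 18 hours; plate controls were DMSO wells with cells for no effect and medium without cells for full effect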
Wnt3a cs: Wnt3a reporter inhibition counter-screen; AID 651995; shares compounds with Gli-Sufu block; inhibition, % at 6.25 µM; 2,500 tested, 20% active; Wnt-LIGHT cells, Wnt3a-driven luciferase reporter, luminescence;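 active = mean inhibition above about 25%, limit read from the data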
Active calls of the source: *.

Screening Cc1ccc(SCC(=O)NC2CCS(=O)(=O)C2)cc1C (stereo not given) returned Jurkat NFkB inh -1, GalR3 antag 0, NR2F2 inh 0, Gli-Sufu block -1 and 697 NFkB inh 7.
For O=C1CC[C@@]23CCCN2C(=O)CCCC3C1 (stereo not given in full) the results were GalR3 antag -4, NR2F2 inh 19, Gli-Sufu block 55*, 697 NFkB inh -11, Gli-Sufu confirm 18, Gli cytotox 13 and Wnt3a cs 9.
Cc1cc(C)c2nc(NNC(=O)c3ccc(S(=O)(=O)N4CCCC(C)C4)cc3)sc2c1 (stereo not given) was read as Jurkat NFkB inh 2, NR2F2 inh 8, Gli-Sufu block 58*, 697 NFkB inh -25, Gli-Sufu confirm 17, Gli cytotox 9 and Wnt3a cs -8.
Cc1cc(/C=C2\SC(=S)N(Cc3ccco3)C2=O)c(C)n1-c1cccnc1 was read as GalR3 antag 0, NR2F2 inh -4 and Gli-Sufu block -26.
CCOC(=O)COc1cccc2c(=O)n(CC(N)=O)ccc12 was read as Jurkat NFkB inh -15, GalR3 antag 1, NR2F2 inh 8, Gli-Sufu block -2 and 697 NFkB inh 17.
`Cc1cc(-c2cccs2)c2c(n1)sc1c(=O)[nH]c(=O)[nH]c12` gave Jurkat NFkB inh 10, GalR3 antag -7, NR2F2 inh -3, Gli-Sufu block 84*, 697 NFkB inh 7, Gli-Sufu confirm 4, Gli cytotox 31* and Wnt3a cs -27.
Screening COc1cc(OC)c(-c2nc(-c3ccncc3)no2)cc1OC returned Jurkat NFkB inh 9, GalR3 antag -6, NR2F2 inh 12, Gli-Sufu block -2 and 697 NFkB inh 25.
N#Cc1ccc(OCC(=O)NNC(=S)NC2CCCCC2)cc1 was read as Jurkat NFkB inh -25, GalR3 antag -5, NR2F2 inh -8, Gli-Sufu block 58*, 697 NFkB inh -11, Gli-Sufu confirm 25, Gli cytotox 4 and Wnt3a cs -5.
Screening COC1C(CO)OC(n2c3c(Cl)cccc3c3c4c(c5c6cccc(Cl)c6[nH]c5c32)C(=O)NC4=O)C(O)C1O (stereo not given) returned GalR3 antag -4, NR2F2 inh 3, Gli-Sufu block 62*, Gli-Sufu confirm 37, Gli cytotox 26* and Wnt3a cs 30*.
O=C(Nc1ccccc1F)O[C@@H]1CC[C@@]23CCCN2C(=O)CCC[C@H]3C1 was read as NR2F2 inh -25.
Cc1ccc(CNC[C@@]23CO[C@H](c4ccc(Cl)cc4)N2[C@@H](c2ccc(Cl)cc2)SC3)o1 was read as NR2F2 inh 5.
Cc1noc(NS(=O)(=O)c2ccc(NC(=O)c3cnc4n(c3=O)CCS4)cc2)c1C was read as Jurkat NFkB inh 7, GalR3 antag -7, NR2F2 inh 0, Gli-Sufu block 95*, 697 NFkB inh 11, Gli-Sufu confirm 15, Gli cytotox 4 and Wnt3a cs -8.
`CCOc1ccccc1C1C2=C(COC2=O)Nc2cc3c(cc21)OCO3` (stereo not given) gave Jurkat NFkB inh 41, GalR3 antag 4, NR2F2 inh -44, Gli-Sufu block 55, 697 NFkB inh 14, Gli-Sufu confirm 52*, Gli cytotox 62* and Wnt3a cs 13.
Screening COc1ccc(S[C@]2(C(=O)N3CCN(C(C)=O)CC3)CC(=O)N(C(=O)/C=C/c3ccccc3)[C@@H]2c2ccc(OC)cc2)cc1 returned NR2F2 inh 14.
`O=C(Nc1cccc(C(F)(F)F)c1)C1CCN(S(=O)(=O)c2ccc(N3CCCC3=O)cc2)CC1` gave Jurkat NFkB inh -1, GalR3 antag -4, NR2F2 inh 27, Gli-Sufu block 53, 697 NFkB inh 6, Gli-Sufu confirm 58*, Gli cytotox 24 and Wnt3a cs -9.
`COc1cc(/C=N/NC(=O)c2cc(-c3ccccc3)nc3ccccc23)ccc1O` gave Jurkat NFkB inh -41, GalR3 antag -12, NR2F2 inh 10, Gli-Sufu block 59*, 697 NFkB inh -16, Gli-Sufu confirm 11, Gli cytotox 15 and Wnt3a cs -98.
Screening S=C(Nc1ccccc1)Nc1ccccn1 returned GalR3 antag -8 and NR2F2 inh 1.
`COC(=O)C1CN(CC(C)C)CCS(=O)(=O)N1Cc1cccc(Cl)c1` (stereo not given) gave NR2F2 inh -1.
`O=C(OCCOc1ccc(Cl)cc1)c1cc(S(=O)(=O)N2CCCCC2)ccc1N1CCOCC1` gave GalR3 antag -9, NR2F2 inh 9, Gli-Sufu block 69*, Gli-Sufu confirm 68*, Gli cytotox 32* and Wnt3a cs 26*.
`Cc1ccccc1CNC(=O)CN1CCCc2ccccc21` gave NR2F2 inh 8.
For Cc1ccc(NC(=O)CC(NCC2CCCO2)C(=O)O)cc1C (stereo not given) the results were Jurkat NFkB inh 2, GalR3 antag 8, NR2F2 inh 6, Gli-Sufu block 57*, 697 NFkB inh -4, Gli-Sufu confirm 21, Gli cytotox -2 and Wnt3a cs 14.
Cc1cc(N/N=C/c2ccc(O)cc2O)nc(-n2nc(C)cc2C)n1 was read as GalR3 antag -4, NR2F2 inh 5, Gli-Sufu block 88*, Gli-Sufu confirm 60*, Gli cytotox 27* and Wnt3a cs -35.
Screening C=C(C)C1CC=C(CN2CCC(O)CC2)CC1 (stereo not given) returned Jurkat NFkB inh -15, GalR3 antag -2, NR2F2 inh -15, Gli-Sufu block 5 and 697 NFkB inh 8.
Screening Cc1csc(N(C(=O)c2cccc(S(=O)(=O)N(C)C)c2)c2ccccc2)n1 returned Jurkat NFkB inh -4, GalR3 antag -6, NR2F2 inh -13, Gli-Sufu block 57*, 697 NFkB inh -20, Gli-Sufu confirm 23, Gli cytotox 4 and Wnt3a cs -4.
For Cn1c(-c2ncc(F)cc2F)cc2onc(-c3c(F)cccc3Cl)c2c1=O the results were Jurkat NFkB inh 0, GalR3 antag -9, NR2F2 inh -74, Gli-Sufu block -101 and 697 NFkB inh -99.
